Assay results from ChEMBL document CHEMBL3988442, “University of Dundee, Small-Polar-MMV Screening Library” (2021).

Each compound was assayed against AMP-activated protein kinase, AMPK (Homo sapiens) (UniProt P54646+O43741+P54619+Q9UGJ0+Q9Y478+Q13131+Q9UGI9) (assay: AMP-dependent Kinase enzyme assay. An in vitro enzyme assay that detects ADP turnover that is directly proportional to AMPK activity. This uses naive AMPK that is activated during the assay with MK-8722). Settings: 30 µM.
Type: functional
Set-up: scale not given: direction of the effect not stated beside the values

Row | Compound | Percent Effect [%]
1 | Cn1ccnc1CN1CCCC1CCc1ccccc1 (stereo not given) | -8.09
2 | CC(C)(C)c1ncc2c(n1)CN(c1cc(NCCO)nc(N)n1)C2 | -194
3 | Fc1ccccc1CN1CCC[C@H](Cn2nnc(-c3cccs3)n2)C1 | 4.46
4 | CC(=O)c1cnc(NCCN2CCCC(c3ccccc3)C2)nc1C (stereo not given) | -7.52
5 | O=C(CC1C=CCC1)N1CCc2ncnc(NCc3ccon3)c2CC1 (stereo not given) | 21.6
6 | CC1CC(NS(=O)(=O)c2ccc(C(F)(F)F)nc2)C1 (stereo not given) | 19.9
7 | CCC[C@H]1CN(S(=O)(=O)N(C)Cc2ccccc2)C[C@@H]1N | -0.364
8 | CCC(C)C(=O)N(C)Cc1cc(F)ccc1N1CCC(OC)CC1 (stereo not given) | 8.71
9 | CC(C)Cn1ccnc1CNC(=O)N1CCCC1CN1CCOCC1 (stereo not given) | -4.29
10 | COC(=O)c1occc1Cn1cc(Br)cn1 | -0.99
11 | Cc1nc(-c2ccnn2C)cc(C2CCCN(S(C)(=O)=O)C2)n1 (stereo not given) | 13.9
12 | O=C(c1ccc2[nH]cnc2c1)N1CCC(Oc2ccccn2)CC1 | 3.35
13 | CCN(C)C[C@@H]1CN(C(=O)c2cc(C(F)(F)F)n[nH]2)C[C@@H]1CO | 7.62
14 | O=C(NCc1cc(-c2ccccc2)no1)NC1CCCCNC1=O (stereo not given) | -4.86
15 | CCS(=O)(=O)NCC(=O)N(C1CC1)C1Cc2ccccc2C1 | -4.92
16 | CC(C)C1C(=O)NCCN1C(=O)CCCc1nc(C(C)(C)C)no1 (stereo not given) | -5.25
17 | Cc1ncn(CCNC(=O)Nc2ccc(OC(F)(F)F)cc2)c(=O)c1C | 2.14
18 | CC(C)c1nn(C)cc1CNCc1cccnc1N(C)C | 0.312
19 | COCCNS(=O)(=O)c1c(C)sc2ccccc12 | -3.2
20 | Cc1nnc(-c2cccc(C#N)c2)n1C1CCCN(C(C)C)C1=O (stereo not given) | 4.62
